Active and inactive are the calls of the source. The call rests on the fitted dose curve; in most records, active means well fitted curve in the direction sought with a large enough effect in the repeat runs; inconclusive means weak or mixed curves; inactive means flat fitted curve, though single readings scatter.
Test: qHTS assay to test for compound auto fluorescence at 460 nm (blue) in HEK293 cells (AID 720678)
Details: blue autofluorescence 405/460 nm; series mostly up to 91.3 µM; fluorescence, % of triamterene: at the top concentration
Method in brief: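 Intrinsic compound fluorescence is recorded in live HEK293 cultures after overnight incubation at 37C, 5% CO2, using excitation 405 nm and emission 460 nm. Values are referenced to triamterene.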
On the % scale 0 is the no-effect control and ±100 the full control effect.

| Compound | fluorescence, % of triamterene |
| --- | --- |
| CC(C)(C)C(=O)OCOP(=O)(COCCn1cnc2c(N)ncnc21)OCOC(=O)C(C)(C)C | -0.275% [at 46 µM] (inactive) |
| CC(=O)CC(=O)c1ccccc1 | 0.0189% (inactive) |
| CCCCCCc1ccc(N)cc1 | 0.0005% (inactive) |
| CC(=O)[C@@]1(O)CC[C@H]2[C@@H]3C[C@H](C)C4=CC(=O)CC[C@]4(C)[C@H]3CC[C@@]21C | 0.0363% [at 46 µM] (inactive) |

Test: qHTS assay to test for compound auto fluorescence at 590 nm (red) in HEK293 cells (AID 720679)
Details: red autofluorescence 540/590 nm; series mostly up to 91.3 µM; fluorescence, % of fluorescent control: at the top concentration
Method in brief: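 Red autofluorescence, HEK293 cells: 2,000 cells/well; attach 4-5 hr 37C; add 23 nL cpd or DMSO; incubate o/n 37C 5% CO2; read Ex540/Em590; Rose Bengal sodium reference.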

| Compound | fluorescence, % of fluorescent control | outcome |
| --- | --- | --- |
| CC1CCc2cc(F)cc3c(=O)c(C(=O)O)cn1c23 (stereo not drawn) | -0.268% [at 46 µM] (inactive) |  |
| CC1=CCC(C(C)C)C=C1 (stereo not drawn) | -0.162% (inactive) |  |
| CC(=O)c1ccc2c(c1)[C@H](NC(=O)c1ccc(F)cc1)[C@@H](O)C(C)(C)O2 | -0.368% (inactive) |  |
| C=C(C)C(=O)OC(C)C | 0.345% (inactive) |  |
| CC(C)c1ccccc1C(C)C | -0.727% (inactive) |  |
| CCOc1cc(OCC)c(C(=O)CCC(=O)O)cc1OCC | -0.14% [at 46 µM] (inactive) |  |
| CC(C)CCCC(C)CCO (stereo not drawn) | -0.598% (inactive) |  |
| CC(C)(C)C1CCCCC1O (stereo not drawn) | -0.485% (inactive) |  |
| CCC(=O)OC(C)(C)C1CC=C(C)CC1 (stereo not drawn) | -0.253% (inactive) |  |
| Cc1ncsc1CCO | -0.0898% (inactive) |  |
| CCCOc1ccc2nc(NC(=O)OC)[nH]c2c1 | -0.0194% [at 46 µM] (inactive) |  |
| COCCOCCOCCOCCOC | 0.297% (inactive) |  |
| CC(=O)Nc1ccc(/C=N/NC(N)=S)cc1 |  | inactive |
| COc1ccc(C(C)=O)cc1 | -0.135% [at 95.7 µM] (inactive) |  |
| N=C(N=C(N)N)N1CCOCC1 | 0.0856% [at 18.6 µM] (inactive) |  |
| CCCCCCCCCO | 0.286% (inactive) |  |
| CC[C@H](C)[C@H](N)C(=O)O | 0.0014% [at 46 µM] (inactive) |  |
| Cc1cc(NC(=O)C(=O)O)cc(C)c1Oc1ccc(O)c2c1CCC2 | -0.0071% (inactive) |  |
| O=C(C(=O)c1ccc(Br)cc1)c1ccc(Br)cc1 | 0.203% [at 18.6 µM] (inactive) |  |

| Compound | fluorescence, % of fluorescent control | outcome |
| --- | --- | --- |
| C#CCOC(=O)[C@@H](C)Oc1ccc(Oc2ncc(Cl)cc2F)cc1 | -0.0391% (inactive) |  |
| CC(C)=CCCC(C)CC=O (stereo not drawn) | 0.456% (inactive) |  |
| COCCO | 0.385% (inactive) |  |
| O=C=NC1CCC(CC2CCC(N=C=O)CC2)CC1 (stereo not drawn) | -0.0163% (inactive) |  |
| CC(C)c1cccc(C(C)C)c1NC(=O)NS(=O)(=O)c1cc(C(C)(C)O)co1 | -0.631% (inactive) |  |
| N#Cc1cc2ccccc2c2ccccc12 | -0.127% (inactive) |  |
| Nc1nc(N)c2nc(CNc3ccc(C(=O)N[C@@H](CCC(=O)O)C(=O)O)cc3)cnc2n1 |  | inactive |
| C1=Cc2ccccc2C1 | -0.0173% (inactive) |  |
| CCCCCc1ccc(N)cc1 | -1.07% (inactive) |  |
| Cc1cccc(OCCOc2cccc(C)c2)c1 | 0.367% [at 95.7 µM] (inactive) |  |
| Cc1ccc(C(=O)C(C)CN2CCCCC2)cc1 (stereo not drawn) |  | inactive |
| N#Cc1c(F)cccc1F | -0.0464% (inactive) |  |
| Nc1cnn([C@@H]2O[C@H](CO)[C@@H](O)[C@H]2O)c(=O)n1 | -0.177% (inactive) |  |
| CC[C@H](C)[C@@H](C(=O)O)n1sc2ccccc2c1=O | -0.0279% (inactive) |  |
| O=C1[C@H](CC[C@H](O)c2ccc(F)cc2)[C@@H](c2ccc(O)cc2)N1c1ccc(F)cc1 | -0.0116% [at 46 µM] (inactive) |  |
| CC(C)(C)C(=O)OCOP(=O)(COCCn1cnc2c(N)ncnc21)OCOC(=O)C(C)(C)C | 0.0061% [at 46 µM] (inactive) |  |
| CC(=O)CC(=O)c1ccccc1 | -0.0428% (inactive) |  |
| CCCCCCc1ccc(N)cc1 | -0.0004% (inactive) |  |
| CC(=O)[C@@]1(O)CC[C@H]2[C@@H]3C[C@H](C)C4=CC(=O)CC[C@]4(C)[C@H]3CC[C@@]21C | 0.306% [at 46 µM] (inactive) |  |

Test: qHTS assay to test for compound auto fluorescence at 535 nm (green) in HEK293 cells (AID 720680)
Details: green autofluorescence 485/535 nm; series mostly up to 91.3 µM; fluorescence, % of fluorescein: at the top concentration

| Compound | fluorescence, % of fluorescein | outcome |
| --- | --- | --- |
| CC1=CCC(C(C)C)C=C1 (stereo not drawn) | 2e-05% (inactive) |  |
| CC(=O)c1ccc2c(c1)[C@H](NC(=O)c1ccc(F)cc1)[C@@H](O)C(C)(C)O2 | -0.0422% (inactive) |  |
| C=C(C)C(=O)OC(C)C | -0.0581% (inactive) |  |
| CC(C)c1ccccc1C(C)C | 0.0002% (inactive) |  |
| CCOc1cc(OCC)c(C(=O)CCC(=O)O)cc1OCC | -0.0088% [at 46 µM] (inactive) |  |
| CC(C)CCCC(C)CCO (stereo not drawn) | -0.106% (inactive) |  |
| CC(C)(C)C1CCCCC1O (stereo not drawn) | -0.0366% (inactive) |  |
| Cc1ncsc1CCO | 0.002% (inactive) |  |
| COCCOCCOCCOCCOC | 0.0288% (inactive) |  |
| CC(=O)Nc1ccc(/C=N/NC(N)=S)cc1 |  | inactive |
| N=C(N=C(N)N)N1CCOCC1 | -0.0392% [at 18.6 µM] (inactive) |  |
| CCCCCCCCCO | 0.0705% (inactive) |  |
| Cc1cc(NC(=O)C(=O)O)cc(C)c1Oc1ccc(O)c2c1CCC2 | 0.0445% (inactive) |  |
| O=C(C(=O)c1ccc(Br)cc1)c1ccc(Br)cc1 | -0.0337% [at 18.6 µM] (inactive) |  |
| C#CCOC(=O)[C@@H](C)Oc1ccc(Oc2ncc(Cl)cc2F)cc1 | 0.0103% (inactive) |  |
| CC(C)=CCCC(C)CC=O (stereo not drawn) | 0.0858% (inactive) |  |

| Compound | fluorescence, % of fluorescein | outcome |
| --- | --- | --- |
| COCCO | -0.0143% (inactive) |  |
| O=C=NC1CCC(CC2CCC(N=C=O)CC2)CC1 (stereo not drawn) | -0.174% (inactive) |  |
| CC(C)c1cccc(C(C)C)c1NC(=O)NS(=O)(=O)c1cc(C(C)(C)O)co1 | -0.0022% (inactive) |  |
| N#Cc1cc2ccccc2c2ccccc12 | 0.0207% (inactive) |  |
| Nc1nc(N)c2nc(CNc3ccc(C(=O)N[C@@H](CCC(=O)O)C(=O)O)cc3)cnc2n1 |  | inactive |
| C1=Cc2ccccc2C1 | -0.142% (inactive) |  |
| Cc1cccc(OCCOc2cccc(C)c2)c1 | 0.0728% [at 95.7 µM] (inactive) |  |
| Cc1ccc(C(=O)C(C)CN2CCCCC2)cc1 (stereo not drawn) |  | inactive |
| N#Cc1c(F)cccc1F | -0.0844% (inactive) |  |
| Nc1cnn([C@@H]2O[C@H](CO)[C@@H](O)[C@H]2O)c(=O)n1 | -0.208% (inactive) |  |
| CC[C@H](C)[C@@H](C(=O)O)n1sc2ccccc2c1=O | -0.0111% (inactive) |  |
| O=C1[C@H](CC[C@H](O)c2ccc(F)cc2)[C@@H](c2ccc(O)cc2)N1c1ccc(F)cc1 | 0.0303% [at 46 µM] (inactive) |  |
| CC(C)(C)C(=O)OCOP(=O)(COCCn1cnc2c(N)ncnc21)OCOC(=O)C(C)(C)C | -0.0534% [at 46 µM] (inactive) |  |
| CCCCCCc1ccc(N)cc1 | 0.0154% (inactive) |  |
| CC(=O)[C@@]1(O)CC[C@H]2[C@@H]3C[C@H](C)C4=CC(=O)CC[C@]4(C)[C@H]3CC[C@@]21C | 0.186% [at 46 µM] (inactive) |  |

Reference: PubChem BioAssay (Tox21)
